Test results from PubChem BioAssay (EPA / NIEHS).
Results filed as inconclusive are left out. Active and inactive are the calls of the source. Rule for the calls, unless noted: active = hit-call score of the fitted dose curve at least 0.9, where 1 is the maximum; inactive = score below 0.9.

What was measured:
[1] = ATG_Sox_CIS: Attagene CIS-FACTORIAL HepG2 Assay for human SRY-box transcription factor (SOX) (AID 2282960); conditions: HepG2 Attagene cis-factorial SOX reporter, mRNA; actives raise or lower the signal
Summary of the method: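 Using transiently transfected HepG2 cells, reporter transcription driven by cis elements was assessed 24 h after dosing. Signal was fluorescence of capillary-separated RT-PCR products, with DMSO defining baseline activity.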

[2] = target: Transcription factor Sp1 (Homo sapiens) (UniProt P08047); assay: ATG_Sp1_CIS: Attagene CIS-FACTORIAL HepG2 Assay for human Specificity Protein 1 (Sp1) (AID 2282961); conditions: HepG2 Sp1 cis-reporter transcription, actives raise or lower the signal
Sequence of Transcription factor Sp1 (Homo sapiens) (P08047 whole entry, looked up): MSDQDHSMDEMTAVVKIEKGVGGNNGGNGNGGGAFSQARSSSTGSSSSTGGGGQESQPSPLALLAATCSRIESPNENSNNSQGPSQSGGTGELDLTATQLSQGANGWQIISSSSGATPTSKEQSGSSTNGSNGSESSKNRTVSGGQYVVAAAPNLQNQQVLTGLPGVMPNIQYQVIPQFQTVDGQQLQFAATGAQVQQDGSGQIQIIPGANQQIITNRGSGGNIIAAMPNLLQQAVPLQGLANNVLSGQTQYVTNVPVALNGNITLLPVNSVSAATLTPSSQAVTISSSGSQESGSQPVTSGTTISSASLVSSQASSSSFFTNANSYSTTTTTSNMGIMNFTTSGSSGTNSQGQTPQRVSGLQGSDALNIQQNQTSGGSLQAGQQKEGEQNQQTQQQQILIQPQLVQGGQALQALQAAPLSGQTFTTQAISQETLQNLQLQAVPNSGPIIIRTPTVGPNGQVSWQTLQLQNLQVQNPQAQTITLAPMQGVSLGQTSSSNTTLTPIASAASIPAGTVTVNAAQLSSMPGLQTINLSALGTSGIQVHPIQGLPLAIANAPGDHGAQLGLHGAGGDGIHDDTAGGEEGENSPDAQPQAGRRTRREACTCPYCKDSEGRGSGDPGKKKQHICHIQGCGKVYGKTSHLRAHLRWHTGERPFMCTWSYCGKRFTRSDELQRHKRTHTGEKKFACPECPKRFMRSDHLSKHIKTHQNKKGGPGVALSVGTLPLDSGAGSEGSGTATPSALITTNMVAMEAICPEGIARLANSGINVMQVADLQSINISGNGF
Summary of the method: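 After transient transfection of HepG2 cells with cis-promoter reporter units and 24 h chemical treatment, reporter transcripts were quantified by RT-PCR and capillary electrophoresis fluorescence. Gain- and loss-of-signal fitted against DMSO.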

[3] = ATG_SREBP_CIS: Attagene CIS-FACTORIAL HepG2 Assay for human Sterol Regulatory Element Binding (SREBP) (AID 2282962); conditions: HepG2 Attagene cis-factorial SREBP reporter, mRNA; actives raise or lower the signal
Summary of the method: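 Values derive from bidirectional curve fitting with DMSO as baseline. The underlying measurement is reporter mRNA from cis-element-regulated units in transiently transfected HepG2, quantified by RT-PCR and capillary electrophoresis after 24 h exposure.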

[4] = target: Signal transducer and activator of transcription 3 (Homo sapiens) (UniProt P40763); assay: ATG_STAT3_CIS: Attagene CIS-FACTORIAL HepG2 Assay for human Signal Transducer and Activator of Transcription 3 (STAT3) (AID 2282963); conditions: HepG2, Attagene cis-factorial STAT3 reporter transcription; actives raise or lower the signal
Sequence of Signal transducer and activator of transcription 3 (Homo sapiens) (P40763 whole entry, looked up): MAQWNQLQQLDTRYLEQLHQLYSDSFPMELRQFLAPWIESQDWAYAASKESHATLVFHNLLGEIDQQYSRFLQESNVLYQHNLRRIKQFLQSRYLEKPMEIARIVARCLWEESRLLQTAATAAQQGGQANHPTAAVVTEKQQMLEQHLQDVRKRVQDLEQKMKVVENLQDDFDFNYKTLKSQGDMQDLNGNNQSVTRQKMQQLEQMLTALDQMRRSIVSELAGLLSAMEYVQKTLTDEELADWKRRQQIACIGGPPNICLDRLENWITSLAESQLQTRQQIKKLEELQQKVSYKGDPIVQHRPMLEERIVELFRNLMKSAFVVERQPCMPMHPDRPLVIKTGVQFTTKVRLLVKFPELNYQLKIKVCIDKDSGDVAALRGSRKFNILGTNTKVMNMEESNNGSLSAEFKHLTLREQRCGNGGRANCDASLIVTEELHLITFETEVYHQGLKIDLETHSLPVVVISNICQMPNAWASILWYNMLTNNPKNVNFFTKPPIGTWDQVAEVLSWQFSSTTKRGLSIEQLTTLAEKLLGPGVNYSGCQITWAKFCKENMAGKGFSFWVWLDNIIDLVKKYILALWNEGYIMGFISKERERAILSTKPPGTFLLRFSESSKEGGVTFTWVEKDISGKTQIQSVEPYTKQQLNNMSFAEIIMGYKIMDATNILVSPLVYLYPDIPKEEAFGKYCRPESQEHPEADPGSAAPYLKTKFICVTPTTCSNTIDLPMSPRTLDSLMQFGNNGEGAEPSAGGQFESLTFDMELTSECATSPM
Summary of the method: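 HepG2, MRTU-transfected, 24 h dosing. RNA → RT → PCR → FAM label → HpaI → CE. Bidirectional fit vs DMSO.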

[5] = ATG_TA_CIS: Attagene CIS-FACTORIAL HepG2 Assay for human TA Basal Promoter (AID 2282964); conditions: HepG2 Attagene CIS-factorial TA basal promoter reporter; actives raise or lower the signal
Summary of the method: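 Fluorescence from labelled RT-PCR reporter fragments, separated by capillary electrophoresis, gives the signal. Cells: HepG2 transiently carrying multiple reporter units, 24 h chemical dosing. Gain or loss relative to DMSO.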

[6] = ATG_TAL_CIS: Attagene CIS-FACTORIAL HepG2 Assay for human TAL Basal Promoter (AID 2282966); conditions: HepG2 Attagene cis-factorial TAL promoter reporter; actives raise or lower the signal;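 note: background control endpoint measuring basal TAL promoter reporter mRNA not a specific factor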
Summary of the method: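 Basal-promoter background-control endpoint from a multiplexed HepG2 reporter panel. Cells were exposed 24 h, then reporter mRNA was read by RT-PCR/CE fluorescence and fitted in both directions relative to DMSO.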

[7] = ATG_TGFb_CIS: Attagene CIS-FACTORIAL HepG2 Assay for human Transforming Growth Factor (TGF) (AID 2282967); conditions: HepG2 Attagene CIS TGFb reporter, mRNA transcription; actives raise or lower the signal
Summary of the method: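 Bidirectional fitting relative to DMSO gave the endpoint. Underlying data: reporter mRNA from HepG2 cells carrying transiently transfected cis-regulated reporter constructs, harvested 24 h after dosing and analyzed by RT-PCR and capillary electrophoresis.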

[8] = ATG_VDRE_CIS: Attagene CIS-FACTORIAL HepG2 Assay for human Vitamin D Receptor Element (VDRE) (AID 2282968); conditions: HepG2 VDRE cis-reporter transcription, actives raise or lower the signal
Summary of the method: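 Steps: transfect HepG2 with multiple reporter transcription units; dose chemicals 24 h; isolate RNA; RT-PCR; label with 6-FAM primer extension; HpaI digest; capillary electrophoresis. Curves fitted both directions against DMSO.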

[9] = target: Nuclear receptor subfamily 1 group I member 3 (Homo sapiens) (UniProt Q14994); assay: ATG_CAR_TRANS: Attagene TRANS-FACTORIAL HepG2 Assay for human Constitutive Androstane Receptor (CAR) (AID 2282969; active = hit-call score of the fitted dose curve at least 0.9, where 1 is the maximum;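 note: activators raise reporter mRNA above DMSO so AC50 marks induction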); conditions: HepG2 Attagene TRANS-FACTORIAL CAR reporter
Sequence of Nuclear receptor subfamily 1 group I member 3 (Homo sapiens) (Q14994 whole entry, looked up, the tested form may be a part): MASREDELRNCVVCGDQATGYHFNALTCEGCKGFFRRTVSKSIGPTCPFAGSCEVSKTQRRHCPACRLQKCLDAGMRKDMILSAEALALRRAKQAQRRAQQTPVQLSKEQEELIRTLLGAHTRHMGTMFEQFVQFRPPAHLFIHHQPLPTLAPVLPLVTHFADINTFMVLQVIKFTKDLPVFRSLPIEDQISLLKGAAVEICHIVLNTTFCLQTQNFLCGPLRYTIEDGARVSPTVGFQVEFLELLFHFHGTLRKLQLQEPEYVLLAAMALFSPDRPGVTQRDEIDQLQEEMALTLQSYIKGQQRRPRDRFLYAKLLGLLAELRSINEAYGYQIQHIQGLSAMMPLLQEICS
Summary of the method: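 Steps: transient transfection of HepG2 with multiple GAL4-UAS reporter units; 24 h compound incubation; RNA isolation, RT-PCR, 6-FAM primer extension, HpaI digest; capillary electrophoresis. Gain-of-signal relative to DMSO negative control.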

[10] = target: X-box-binding protein 1 (Homo sapiens) (UniProt P17861); assay: ATG_Xbp1_CIS: Attagene CIS-FACTORIAL HepG2 Assay for human X-box Binding Protein 1 (XBP1) (AID 2282972); conditions: HepG2 XBP1 cis-element reporter, Attagene multiplex; actives raise or lower the signal
Sequence of X-box-binding protein 1 (Homo sapiens) (P17861 whole entry, looked up): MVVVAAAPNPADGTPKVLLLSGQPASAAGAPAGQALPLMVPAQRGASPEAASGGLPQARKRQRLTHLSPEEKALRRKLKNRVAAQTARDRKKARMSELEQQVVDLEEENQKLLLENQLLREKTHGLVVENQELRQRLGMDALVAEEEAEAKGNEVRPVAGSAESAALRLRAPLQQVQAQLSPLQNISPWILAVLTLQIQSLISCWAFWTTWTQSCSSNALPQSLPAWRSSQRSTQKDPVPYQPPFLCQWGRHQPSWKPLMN
Summary of the method: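 Human hepatoma HepG2, cis-element reporter system, 24 h treatment; mRNA quantified by RT-PCR/CE fluorescence; fit relative to DMSO.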

[11] = ATG_M_19_TRANS: Attagene TRANS-FACTORIAL HepG2 Assay for M19 Transcription Factor (Internal Marker) (AID 2282974; active = hit-call score of the fitted dose curve at least 0.9, where 1 is the maximum); conditions: HepG2 Attagene TRANS-FACTORIAL M19 internal marker reporter
Summary of the method: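 Gain-of-signal in reporter mRNA, relative to DMSO, was scored from capillary electrophoresis fluorescence. HepG2 cells carried transiently transfected multiple reporter transcription units and were incubated with test chemicals for 24 h.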

[12] = ATG_TCF_b_cat_CIS: Attagene CIS-FACTORIAL HepG2 Assay for human T-Cell-Factor with beta-catenin (TCF/b-cat) (AID 2282965); conditions: HepG2 TCF/beta-catenin cis-reporter transcription, actives raise or lower the signal
Summary of the method: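 HepG2 cells transiently transfected with multiple cis-promoter-regulated reporter transcription units, so endogenous transcription factor activity is measured. Reporter mRNA read 24 hours after dosing by RT-PCR, fluorescent labelling and capillary electrophoresis; bidirectional fitting against DMSO.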

[13] = target: Estrogen receptor (Homo sapiens) (UniProt P03372); assay: ATG_ERa_TRANS: Attagene TRANS-FACTORIAL HepG2 Assay for human Estrogen Receptor alpha (ERa) (AID 2282970; active = hit-call score of the fitted dose curve at least 0.9, where 1 is the maximum); conditions: HepG2 Attagene TRANS ERa GAL4 reporter, mRNA
Sequence of Estrogen receptor (Homo sapiens) (P03372 whole entry, looked up, the tested form may be a part): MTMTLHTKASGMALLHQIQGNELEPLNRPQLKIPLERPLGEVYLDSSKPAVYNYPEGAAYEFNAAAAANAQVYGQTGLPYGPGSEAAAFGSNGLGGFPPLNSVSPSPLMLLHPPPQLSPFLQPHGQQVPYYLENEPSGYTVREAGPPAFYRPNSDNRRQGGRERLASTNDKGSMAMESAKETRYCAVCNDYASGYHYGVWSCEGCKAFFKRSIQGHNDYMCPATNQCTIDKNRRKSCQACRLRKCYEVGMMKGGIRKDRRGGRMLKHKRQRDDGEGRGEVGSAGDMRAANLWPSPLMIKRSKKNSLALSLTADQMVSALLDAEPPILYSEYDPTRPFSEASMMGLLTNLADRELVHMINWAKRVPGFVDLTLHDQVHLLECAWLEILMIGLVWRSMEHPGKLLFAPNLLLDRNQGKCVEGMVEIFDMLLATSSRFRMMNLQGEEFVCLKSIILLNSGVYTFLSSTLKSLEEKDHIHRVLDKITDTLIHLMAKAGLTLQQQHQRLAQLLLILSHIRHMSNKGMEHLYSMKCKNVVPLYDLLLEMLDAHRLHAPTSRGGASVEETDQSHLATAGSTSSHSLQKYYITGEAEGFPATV
Summary of the method: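 Gal4-fusion ERa transactivation, measured as reporter transcript level in transiently transfected HepG2 cells. Exposure 24 h; RT-PCR plus capillary electrophoresis with fluorescence detection.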

[14] = target: Estrogen-related receptor gamma (Homo sapiens) (UniProt P62508); assay: ATG_ERRg_TRANS: Attagene TRANS-FACTORIAL HepG2 Assay for human Estrogen-Related Receptor gamma (ERRg) (AID 2282977; active = hit-call score of the fitted dose curve at least 0.9, where 1 is the maximum;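 note: hits increase reporter signal over DMSO so potencies reflect activators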); conditions: HepG2 Attagene TRANS reporter, ERRg transactivation
Sequence of Estrogen-related receptor gamma (Homo sapiens) (P62508 whole entry, looked up, the tested form may be a part): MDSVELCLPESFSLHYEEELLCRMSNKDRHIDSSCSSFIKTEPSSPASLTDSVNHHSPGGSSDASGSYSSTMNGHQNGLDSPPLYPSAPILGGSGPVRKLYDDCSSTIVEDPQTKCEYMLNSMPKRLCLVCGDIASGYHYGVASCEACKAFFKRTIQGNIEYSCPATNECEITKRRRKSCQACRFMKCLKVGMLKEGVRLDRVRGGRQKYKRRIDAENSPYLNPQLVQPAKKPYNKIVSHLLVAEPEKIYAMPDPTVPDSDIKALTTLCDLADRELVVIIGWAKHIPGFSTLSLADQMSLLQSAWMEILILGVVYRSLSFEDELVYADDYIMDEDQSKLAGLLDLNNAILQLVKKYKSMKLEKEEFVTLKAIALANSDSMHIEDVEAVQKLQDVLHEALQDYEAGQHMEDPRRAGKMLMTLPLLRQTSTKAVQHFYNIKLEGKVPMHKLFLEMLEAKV
Summary of the method: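 Induction of reporter transcripts through a chimeric NR-Gal4 protein is quantified in transfected human HepG2 liver cells after 24 h chemical exposure, using RT-PCR with capillary electrophoresis detection and DMSO as baseline.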

[15] = target: Bile acid receptor (Homo sapiens) (UniProt Q96RI1); assay: ATG_FXR_TRANS: Attagene TRANS-FACTORIAL HepG2 Assay for Farnesoid X Receptor (FXR) (AID 2282979; active = hit-call score of the fitted dose curve at least 0.9, where 1 is the maximum;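 note: hits raise reporter mRNA above DMSO so AC50 marks FXR activation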); conditions: HepG2 Attagene TRANS FXR-GAL4 reporter transcription
Sequence of Bile acid receptor (Homo sapiens) (Q96RI1 whole entry, looked up, the tested form may be a part): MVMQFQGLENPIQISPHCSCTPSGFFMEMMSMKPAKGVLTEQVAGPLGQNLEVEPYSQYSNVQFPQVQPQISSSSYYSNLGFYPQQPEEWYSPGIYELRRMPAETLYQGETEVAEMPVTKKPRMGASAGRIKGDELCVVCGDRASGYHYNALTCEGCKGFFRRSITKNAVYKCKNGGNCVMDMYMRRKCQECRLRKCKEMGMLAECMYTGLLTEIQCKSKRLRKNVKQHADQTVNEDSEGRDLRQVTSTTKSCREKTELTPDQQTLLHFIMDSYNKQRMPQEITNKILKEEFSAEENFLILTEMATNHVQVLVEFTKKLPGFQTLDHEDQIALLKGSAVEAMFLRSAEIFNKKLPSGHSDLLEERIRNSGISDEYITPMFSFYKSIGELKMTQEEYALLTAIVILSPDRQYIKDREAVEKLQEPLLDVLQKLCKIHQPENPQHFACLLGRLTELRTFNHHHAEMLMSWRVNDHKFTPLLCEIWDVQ
Summary of the method: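 HepG2 cells were transiently transfected with GAL4-UAS reporters driven by chimeric NR-Gal4 proteins and dosed for 24 h. Reporter mRNA was quantified by RT-PCR, fluorescent labelling, HpaI digestion and capillary electrophoresis, with gain of signal scored versus DMSO.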

[16] = ATG_GAL4_TRANS: Attagene TRANS-FACTORIAL HepG2 Assay for GAL4 (Internal Marker) (AID 2282976; active = hit-call score of the fitted dose curve at least 0.9, where 1 is the maximum); conditions: HepG2 Attagene TRANS GAL4 internal marker reporter
Summary of the method: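 Background-control readout: GAL4-UAS reporter transcript in transiently transfected HepG2 cells after 24 h compound exposure. Measured by RT-PCR, 6-FAM primer extension, HpaI digest and capillary electrophoresis; gain-of-signal fit versus DMSO.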

[17] = target: Steroid hormone receptor ERR1 (Homo sapiens) (UniProt P11474); assay: ATG_ERRa_TRANS: Attagene TRANS-FACTORIAL HepG2 Assay for human Estrogen-Related Receptor alpha (ERRa) (AID 2282971; active = hit-call score of the fitted dose curve at least 0.9, where 1 is the maximum); conditions: HepG2 Attagene TRANS reporter, ERRa transactivation
Sequence of Steroid hormone receptor ERR1 (Homo sapiens) (P11474 whole entry, looked up, the tested form may be a part): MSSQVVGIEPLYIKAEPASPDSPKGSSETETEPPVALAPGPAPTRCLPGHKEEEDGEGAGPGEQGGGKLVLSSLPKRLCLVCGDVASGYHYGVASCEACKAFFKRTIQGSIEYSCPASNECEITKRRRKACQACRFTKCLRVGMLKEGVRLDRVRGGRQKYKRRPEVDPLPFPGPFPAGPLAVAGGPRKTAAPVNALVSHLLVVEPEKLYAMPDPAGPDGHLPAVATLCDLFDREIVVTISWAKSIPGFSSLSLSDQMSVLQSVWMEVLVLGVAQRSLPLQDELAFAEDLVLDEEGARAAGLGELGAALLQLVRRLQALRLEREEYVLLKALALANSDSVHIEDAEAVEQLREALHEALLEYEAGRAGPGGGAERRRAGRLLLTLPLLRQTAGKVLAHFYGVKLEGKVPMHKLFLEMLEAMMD
Summary of the method: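 HepG2 cells transiently transfected with GAL4-UAS reporter units and chimeric NR-Gal4 constructs; after 24 hour compound incubation, reporter mRNA quantified by RT-PCR, fluorescent labelling and capillary electrophoresis, gain of signal versus DMSO.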

[18] = target: Glucocorticoid receptor (Homo sapiens) (UniProt P04150); assay: ATG_GR_TRANS: Attagene TRANS-FACTORIAL HepG2 Assay for human Glucocorticoid Receptor (GR) (AID 2282978; active = hit-call score of the fitted dose curve at least 0.9, where 1 is the maximum;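 note: activators score as hits since higher reporter transcript over DMSO is fitted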); conditions: HepG2 Attagene TRANS GR reporter, mRNA transcription
Summary of the method: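 HepG2 transient transfection, multiple reporter units, GAL4-UAS under NR-GAL4 chimera control. 24 h treatment. Reporter mRNA by RT-PCR/CE fluorescence, DMSO as negative control.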

[19] = target: Oxysterols receptor LXR-alpha (Homo sapiens) (UniProt Q13133); assay: ATG_LXRa_TRANS: Attagene TRANS-FACTORIAL HepG2 Assay for human Liver X Receptor alpha (LXRa) (AID 2282980; active = hit-call score of the fitted dose curve at least 0.9, where 1 is the maximum); conditions: HepG2 Attagene TRANS reporter, LXRa transactivation
Sequence of Oxysterols receptor LXR-alpha (Homo sapiens) (Q13133 whole entry, looked up, the tested form may be a part): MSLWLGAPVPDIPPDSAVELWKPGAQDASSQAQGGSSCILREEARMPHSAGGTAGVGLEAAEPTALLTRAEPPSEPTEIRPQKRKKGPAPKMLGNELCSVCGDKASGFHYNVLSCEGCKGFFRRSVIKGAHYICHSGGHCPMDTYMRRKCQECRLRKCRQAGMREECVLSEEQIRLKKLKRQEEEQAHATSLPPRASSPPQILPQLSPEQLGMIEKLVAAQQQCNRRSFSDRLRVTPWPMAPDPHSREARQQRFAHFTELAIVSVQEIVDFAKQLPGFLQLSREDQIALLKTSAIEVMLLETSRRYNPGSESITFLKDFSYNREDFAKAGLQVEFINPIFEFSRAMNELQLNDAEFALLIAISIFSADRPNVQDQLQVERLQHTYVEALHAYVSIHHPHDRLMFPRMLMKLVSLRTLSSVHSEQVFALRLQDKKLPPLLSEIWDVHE
Summary of the method: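 HepG2 cells transiently transfected with GAL4-UAS reporter units for chimeric NR-Gal4 proteins, exposed to chemicals for 24 h. Reporter mRNA quantified by RT-PCR and capillary electrophoresis; gain of signal fitted relative to DMSO.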

Measured: AC50

Clc1cnc(Oc2ccc(Oc3ncc(Cl)cc3Cl)cc2)c(Cl)c1
inactive: [1] | [2] | [3] | [4] | [5] | [6] | [7] | [9] | [10] | [11]
active: [8] 20 µM

Cc1cc(C(F)(C(F)(F)F)C(F)(F)F)ccc1NC(=O)c1cccc(I)c1C(=O)NC(C)(C)CS(C)(=O)=O
inactive: [1] | [2] | [3] | [4] | [5] | [12] | [6] | [7] | [13] | [10] | [11] | [14] | [15]

O=NN1CCCCCC1
inactive: [1] | [2] | [3] | [4] | [5] | [12] | [6] | [7] | [13] | [10] | [16] | [15]

Clc1cc(C(Cl)(Cl)Cl)cnc1Cl
active: [3] 17.5 µM | [12] 8.55 µM
inactive: [1] | [2] | [4] | [5] | [6] | [7] | [17] | [10] | [11] | [14] | [15]

C[C@]12CC[C@@H](O)C[C@@H]1CC[C@@H]1[C@@H]2CC[C@]2(C)C(=O)CC[C@@H]12
inactive: [1] | [2] | [3] | [4] | [5] | [6] | [7] | [8] | [17] | [10] | [11] | [16] | [18] | [19]

O=C(CCl)Nc1ccccc1
active: [1] 32.9 µM | [2] 25.8 µM | [3] 6.32 µM | [10] 22 µM
inactive: [4] | [5] | [6] | [7] | [13] | [19]
